# Reference: the supplement of paper PMC8728848
# This is one part of a sample in which the strongest signals are shown more often than they occur.
# Columns and labels:
# Assay in all cases: glycan array binding signal (z-score within array); higher = stronger binding
# Conditions in all cases: glycan notation: IUPAC condensed, linker removed
# [1] = biological target: Fuc(a1-2)Gal
# Method in brief: (§1)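 Glycan array data came from 3228 arrays in the Consortium for Functional Glycomics database, and only arrays with an available protein sequence were kept. Glycan names were put into IUPAC-condensed notation, and columns mapping to the same glycan were averaged. The binding signal is a within-array Z-score, averaged across arrays of one protein sequence run at different concentrations or buffers and across linkers. A negative Z-score can be read as non-binding.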
# [2] = biological target: Fuc(a1-2)Gal(b1-4)Glc6S
# Method in brief: as §1
# [3] = biological target: Fuc(a1-2)Gal(b1-4)GlcNAc(b1-2)Man(a1-3)[Fuc(a1-2)Gal(b1-4)GlcNAc(b1-2)Man(a1-6)]Man(b1-4)GlcNAc(b1-4)[Fuc(a1-6)]GlcNAc
# Method in brief: as §1
# [4] = biological target: Fuc(a1-2)Gal(b1-4)GlcNAc(b1-3)GalNAc
# Method in brief: as §1
# [5] = biological target: Fuc(a1-2)Gal(b1-4)[Fuc(a1-3)]GlcNAc(b1-3)GalNAc
# Method in brief: as §1
# [6] = biological target: Fuc(a1-2)Gal(b1-4)[Fuc(a1-3)]GlcNAc(b1-3)[Neu5Ac(a2-6)Gal(b1-4)GlcNAc(b1-6)]Gal(b1-4)Glc
# Method in brief: as §1
# [7] = biological target: Fuc(a1-2)[Gal(a1-3)]Gal(b1-4)GlcNAc(b1-6)GalNAc
# Method in brief: as §1
# [8] = biological target: Fuc(a1-2)[Gal(a1-3)]Gal(b1-4)[Fuc(a1-3)]Glc
# Method in brief: as §1
# [9] = biological target: Fuc(a1-2)[GalNAc(a1-3)]Gal
# Method in brief: as §1
# [10] = biological target: Fuc(a1-3)[Gal(b1-4)]GlcNAc(b1-2)Man(a1-3)[Fuc(a1-3)[Gal(b1-4)]GlcNAc(b1-2)Man(a1-6)]Man(b1-4)GlcNAc(b1-4)GlcNAc
# Method in brief: as §1
# [11] = biological target: Fuc(a1-3)[Gal(b1-4)]GlcNAc(b1-2)Man(a1-3)[Fuc(a1-3)[Gal(b1-4)]GlcNAc(b1-2)Man(a1-6)]Man(b1-4)GlcNAc(b1-4)[Fuc(a1-6)]GlcNAc
# Method in brief: as §1
# [12] = biological target: Fuc(a1-3)[Gal3S(b1-4)]GlcNAc
# Method in brief: as §1
# [13] = biological target: Fuc(a1-4)GlcNAc
# Method in brief: as §1
# [14] = biological target: Fuc(b1-3)GlcNAc
# Method in brief: as §1
# [15] = biological target: Gal(a1-3)Gal(b1-3)GlcNAc
# Method in brief: as §1
# [16] = biological target: Gal(a1-3)Gal(b1-3)GlcNAc(b1-3)GalNAc
# Method in brief: as §1
# [17] = biological target: Gal(a1-3)Gal(b1-4)Glc
# Method in brief: as §1
# [18] = biological target: Gal(a1-3)Gal(b1-4)GlcNAc
# Method in brief: as §1
# [19] = biological target: Gal(a1-3)Gal(b1-4)GlcNAc(b1-3)GalNAc
# Method in brief: as §1
# [20] = biological target: Gal(a1-4)Gal(b1-4)GlcNAc
# Method in brief: as §1
# [21] = biological target: Gal(b1-3)GlcNAc(b1-3)Gal(b1-4)GlcNAc(b1-3)Gal(b1-4)GlcNAc(b1-2)[Gal(b1-3)GlcNAc(b1-3)Gal(b1-4)GlcNAc(b1-3)Gal(b1-4)GlcNAc(b1-6)]Man(a1-6)[Gal(b1-3)GlcNAc(b1-3)Gal(b1-4)GlcNAc(b1-3)Gal(b1-4)GlcNAc(b1-2)Man(a1-3)]Man(b1-4)GlcNAc(b1-4)[Fuc(a1-6)]GlcNAc
# Method in brief: as §1
# [22] = biological target: Gal(b1-3)GlcNAc(b1-3)GalNAc
# Method in brief: as §1
# [23] = biological target: Gal(b1-3)[Fuc(a1-4)]GlcNAc(b1-2)Man(a1-3)[Gal(b1-3)[Fuc(a1-4)]GlcNAc(b1-2)Man(a1-6)]Man(b1-4)GlcNAc(b1-4)[Fuc(a1-6)]GlcNAc
# Method in brief: as §1
# [24] = biological target: Gal(b1-3)[Fuc(a1-4)]GlcNAc(b1-3)Gal(b1-3)[Fuc(a1-4)]GlcNAc
# Method in brief: as §1
# [25] = biological target: Gal(b1-4)Glc
# Method in brief: as §1
# [26] = biological target: Gal(b1-4)GlcNAc(b1-3)Gal(b1-4)GlcNAc(b1-3)Gal(b1-4)GlcNAc
# Method in brief: as §1
# [27] = biological target: Gal(b1-4)GlcNAc(b1-3)Gal(b1-4)GlcNAc(b1-3)Gal(b1-4)GlcNAc(b1-2)[Gal(b1-4)GlcNAc(b1-3)Gal(b1-4)GlcNAc(b1-3)Gal(b1-4)GlcNAc(b1-6)]Man(a1-6)[Gal(b1-4)GlcNAc(b1-3)Gal(b1-4)GlcNAc(b1-3)Gal(b1-4)GlcNAc(b1-2)Man(a1-3)]Man(b1-4)GlcNAc(b1-4)[Fuc(a1-6)]GlcNAc
# Method in brief: as §1
# [28] = biological target: Gal(b1-4)GlcNAc(b1-3)Gal(b1-4)GlcNAc(b1-3)Gal(b1-4)GlcNAc(b1-3)Gal(b1-4)GlcNAc(b1-3)Gal(b1-4)GlcNAc(b1-2)Man(a1-3)[Gal(b1-4)GlcNAc(b1-3)Gal(b1-4)GlcNAc(b1-3)Gal(b1-4)GlcNAc(b1-3)Gal(b1-4)GlcNAc(b1-3)Gal(b1-4)GlcNAc(b1-2)Man(a1-6)]Man(b1-4)GlcNAc(b1-4)[Fuc(a1-6)]GlcNAc
# Method in brief: as §1
binder,measurement,setting,value
SP16664D-bth-476-27-476 (Bacteroides thetaiotaomicron) (protein) DDLEVGKNIDESAYSGIYENNAYLRDGKSNLVSKVVELHGETYATTVKMGLSKTPNTATSAKVKIDAAYLETYNKAHNTDFALYPQDLVTFANEGILTVNANTKSAEVEMTIRAGEGLQEDKTYAIPVAISDQSSDITIKDEDAKHCIYLVKDMRNAGDAYKGEGVMQGYLFFEVNDVNPLNTLSFQLENGKLLWDVVVLFAANINYDAEAGRPRVQCNPNVQYLLDNNETLLQPLRRRGVKVLLGLLGNHDITGLAQLSEQGAKDFAREVAQYCKAYNLDGVNYDDEYSNSPDLSNPSLTNPSTAAAARLCYETKQAMPDKLVTVFDWGQMYGVATVDGVDAKEWIDIVVANYGSAAYPIGQMTKKQCSGISMEFNLGGGGSLSASKAQSMIDGGYGWFMGFAPSPAKYGSVFSRLQGGGEVLYGSNVAAPTIFYKKNDPTPYKYPDDL,glycan array binding signal (z-score),[1],-0.249
same,glycan array binding signal (z-score),[2],0.006
same,glycan array binding signal (z-score),[3],0.161
same,glycan array binding signal (z-score),[4],-0.244
same,glycan array binding signal (z-score),[5],0.134
same,glycan array binding signal (z-score),[6],-0.167
same,glycan array binding signal (z-score),[7],0.007
same,glycan array binding signal (z-score),[8],-0.184
same,glycan array binding signal (z-score),[9],-0.152
same,glycan array binding signal (z-score),[10],0.013
same,glycan array binding signal (z-score),[11],3.02
same,glycan array binding signal (z-score),[12],-0.196
same,glycan array binding signal (z-score),[13],5.19
same,glycan array binding signal (z-score),[14],-0.141
same,glycan array binding signal (z-score),[15],0.314
same,glycan array binding signal (z-score),[16],-0.337
same,glycan array binding signal (z-score),[17],-0.117
same,glycan array binding signal (z-score),[18],-0.212
same,glycan array binding signal (z-score),[19],-0.12
same,glycan array binding signal (z-score),[20],-0.17
same,glycan array binding signal (z-score),[21],0.144
same,glycan array binding signal (z-score),[22],0.061
same,glycan array binding signal (z-score),[23],0.054
same,glycan array binding signal (z-score),[24],1.49
same,glycan array binding signal (z-score),[25],-0.258
same,glycan array binding signal (z-score),[26],0.004
same,glycan array binding signal (z-score),[27],1.01
same,glycan array binding signal (z-score),[28],20
